Data on 47 molecules can be found in PubChem BioAssay AID894 (National Center for Advancing Translational Sciences (NCATS), 2007).

Several values for one entry are separate records, joined by “and”; a condition that tells them apart may be missing. Equal values may be shown once. The campaign covered roughly 150,000 compounds. About 6,500 (4.3%) were called active. About 12% were inconclusive and are not listed. Only a selection was taken, and actives are over-represented in it overall. Values without a mark were called inactive. Calls follow the shape of the dose curve; as a rule, active = well fitted inhibition curve with a large enough effect (not every such curve was filed as active); inconclusive = small, poorly fitted or top-dose-only effect, or another doubt; inactive = no such curve, though single readings can be large or run the other way.
% is scaled to controls: 0 for no effect and ±100 for the full control effect; potency is read from the fitted curve at half-maximal effect.

The target in the test is 15-hydroxyprostaglandin dehydrogenase [NAD(+)] (Homo sapiens) (UniProt P15428). The experiment in a line: qHTS Assay for Inhibitors of HPGD (15-Hydroxyprostaglandin Dehydrogenase). To be noted: purified HPGD, NADH fluorescence kinetic, PGE2 substrate; activity change, negative = inhibition: stronger effect = lower value. The source says: Human 15-Hydroxyprostaglandin dehydrogenase (HPGD) catalyzes the inactivation of prostaglandin E2, and plays a major role in cancer biology by antagonizing the oncogenic potential of cyclooxygenase type 2 (COX2). Assays are available, based on absorbance/fluorescence increase of NADH with the substrate 15-OH prostaglandin E2. References 1. Myung SJ, Rerko RM, Yan M, Platzer P, Guda K, Dotson A, Lawrence E, Dannenberg AJ, Lovgren AK, Luo G, Pretlow TP, Newman RA, Willis J, Dawson D, Markowitz SD. 15-Hydroxyprostaglandin dehydrogenase is an in vivo suppressor of colon tumorigenesis. […] 2. Yan M, Rerko RM, Platzer P, Dawson D, Willis J, Tong M, Lawrence E, Lutterbaugh J, Lu S, Willson JK, Luo G, Hensold J, Tai HH, Wilson K, Markowitz SD. 15-Hydroxyprostaglandin dehydrogenase, a COX-2 oncogene antagonist, is a TGF-beta-induced suppressor of human gastrointestinal cancers. Proc Natl Acad Sci U S A. 2004 Dec 14;101(50):17468-73. 3. Yang L, Amann JM, Kikuchi T, Porta R, Guix M, Gonzalez A, Park KH, Billheimer D, Arteaga CL, Tai HH, Dubois R, Carbone DP, Johnson DH. Inhibition of Epidermal Growth Factor Receptor Signaling Elevates 15-Hydroxyprostaglandin Dehydrogenase in Non-Small-Cell Lung Cancer. Cancer Res. 2007 Jun 15;67(12):5587-5593. Inhibition of HPGD activity was screened by utilizing prostaglandin as an electron donor and NAD+ as an electron acceptor/cofactor. An increase in the fluorescence intensity due to conversion of NAD+ to NADH was used to measure the enzyme activity. NIH Chemical Genomics Center [NCGC] Structural Genomics Consortium [SGC]
Sequence of 15-hydroxyprostaglandin dehydrogenase [NAD(+)] (Homo sapiens) (P15428 whole entry, looked up): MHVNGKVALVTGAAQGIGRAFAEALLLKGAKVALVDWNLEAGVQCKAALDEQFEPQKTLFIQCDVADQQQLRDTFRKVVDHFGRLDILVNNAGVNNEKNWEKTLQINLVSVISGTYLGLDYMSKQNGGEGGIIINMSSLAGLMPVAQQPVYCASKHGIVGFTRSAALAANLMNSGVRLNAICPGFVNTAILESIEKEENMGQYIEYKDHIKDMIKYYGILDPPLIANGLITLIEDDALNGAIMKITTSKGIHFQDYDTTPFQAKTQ
Buffer: 50 mM Tris-HCl, 0.01% Tween 20, pH 8. Enzyme Buffer: 50 mM Tris-HCl, 0.5 mM NAD+ and 0.01% Tween 20, pH 8. Reagents/Controls: Buffer in columns 3 and 4 as negative control (no enzyme). Substrate/cofactor solution: 1 mM NAD+ and 30 uM prostaglandin (Sigma, prostaglandin E2, # P5640) final concentrations dispensed throughout the plate. Enzyme: 20 nM HPGD final concentration in columns 1, 2, 5-48. Column 1 and 2 is neutral (100% activity). A titration of control inhibitor GW5074 (G6416 Sigma-Aldrich, St. Louis, MO) top concentration 10 mM in DMSO, then 1:2 dilution for a total of 16 concentrations in duplicate) was pin-transferred into column 2. Assay Steps: Three uL of enzyme were dispensed to 1536-well Greiner black solid bottom plates. Compounds and control inhibitor (23 nL) were transferred via Kalypsys PinTool. The plates were incubated for 15 min at room temperature, and then 1 uL of substrate/cofactor solution was added to start the reaction. The plates were immediately transferred to and read 5 times every 30 seconds on ViewLux High-throughput CCD imager (Perkin-Elmer) using 360 nm excitation and 450 nm emission fluorescence protocol. The fluorescence intensity difference between the last and the first time points was used to compute reaction progress.
As to `Fc1ccc(C(OCCN2CCN(C/C=C\c3ccccc3)CC2)c2ccc(F)cc2)cc1`, the activity change, negative = inhibition is -13.4%.
`O=C(NCc1cccs1)c1ccc(Br)o1`: the Potency was 20 µM (active).
Regarding `CC12CN3CC(C)(CN(C1)C3c1cccs1)C2` (configuration not stated), the activity change, negative = inhibition was -2.07%.
Still for that read-out and setting: then `C=CC#N`, with -3.54%.
Take `COc1ccc(S(=O)(=O)NCc2ccc(C(=O)N3CCC4(CC3)OCCO4)cc2)cc1`: the activity change, negative = inhibition was -19.1%.
On the same count and under the same terms, the figure for `COC1=C[C@@H]2[C@@H]3Cc4ccc(OC)c(O)c4[C@]2(CCN3C)CC1=O` is -2.46%; for `c1csc(CN2CCCC3(CCNCC3)C2)n1` it is -0.589%.
On the same count and under the same terms, then `CC(C)(O)/C=C\C(=O)[C@](C)(O)[C@H]1[C@H](O)C[C@]2(C)[C@@H]3CC=C4[C@@H](C=C(O)C(=O)C4(C)C)[C@]3(C)C(=O)C[C@@]12C`, with -9.86%.
With `c1ccc(CCCCN2CCC(c3ccccc3)CC2)cc1`, the activity change, negative = inhibition was -7.8%.
On the same count and under the same terms, then `CCC/C(=N\O)c1c[nH]c2ccccc12`, with -17.4%.
Take `CN(C)[C@@H]1C(=O)C(C(N)=O)=C(O)[C@@]2(O)C(=O)C3=C(O)c4c(O)cccc4[C@@](C)(O)C3CC12` (some centres not stated): the activity change, negative = inhibition is -24.8%.
The same measure, in the same setting: the figure for `CCN1CCN(C(=O)Cc2coc3cc(C)cc(C)c23)CC1` is -14.1%.
Regarding `Cc1cccc(N2C(=O)NC(=O)/C(=C\c3cnn(-c4ccccc4)c3)C2=O)c1`, the Potency is 10 µM (active).
For `N#Cc1c(Cl)c(Cl)c(Cl)c(C#N)c1Cl`, the Potency is 2.51 µM (active).
For the molecule `CC(=O)c1ccc(OC(NC(=O)Cc2ccccc2)C(Cl)(Cl)Cl)cc1` (configuration not stated), the Potency is 12.6 µM (active).
`Cc1cc(-c2n[nH]c(=S)n2-c2ccc(C)c(C)c2)no1`: the Potency was 5.62 µM (active).
In the case of `O=c1oc2ccccc2c(O)c1C(c1ccccc1O)c1c(O)c2ccccc2oc1=O`, the activity change, negative = inhibition was -2.8%.
On to `ClC(Cl)(Cl)c1ccccc1`, for which the activity change, negative = inhibition is -5.6% and -7.46%.
As for `O=c1c2ccccc2nc(-c2ccco2)n1-c1ccc(Br)cn1`, the activity change, negative = inhibition was -7.61%.
The same measure, in the same setting: the figure for `c1ccc2c(c1)[I+]c1ccccc1-2` is -12.3% and -15.8%.
For `CC(C)(C)c1ccc(CN2C(=O)CN=C(c3ccccc3)c3ccccc32)cc1`, the activity change, negative = inhibition is -17.9%.
Still for that read-out and setting: then `CC(=O)OC1C2CCC3C1(CC(O)[C@@]1(O)[C@@H](CC(O)C1(C)C)[C@]3(C)O)C[C@@]2(C)O` (some centres not stated), with -0.742%; and `CN[C@@H]1C[C@H]2O[C@@](C)([C@@H]1OC)n1c3ccccc3c3c4c(c5c6ccccc6n2c5c31)C(=O)NC4`, with -25.7%; and `CC(C)(O)c1[se]c2ccccc2c1I`, with -24.2%.
For the molecule `CCCCn1c(O)c(C(CC)=NCc2ccco2)c(=O)[nH]c1=O`, the activity change, negative = inhibition is 1.83%.
Same read-out and setting: then `C=CCN1CCC23c4c5ccc(O)c4O[C@H]2C(=O)CC[C@@]3(O)C1C5` (some centres not stated), with -13.3%.
For `CC(=O)NC(=O)NC(C)Cc1ccccc1` (configuration not stated), the activity change, negative = inhibition was -9.28%.
For the molecule `Cc1noc(C)c1CSc1nc2cc(S(=O)(=O)N3CCOCC3)ccc2o1`, the Potency is 7.94 µM (active).
On to `N#CC(C#N)=Cc1cc(O)c(O)c([N+](=O)[O-])c1`, for which the Potency is 22.4 µM (active).
For the molecule `O=c1c2ccccc2nc(-c2ccc(Cl)cc2Cl)n1-c1ccncc1`, the activity change, negative = inhibition is -1.06%.
`O=C1/C(=C\c2ccc3c(c2)OCO3)N2CCC1CC2`: the Potency was 25.1 µM (active).
`Clc1cccc(Cl)c1Cl`: the activity change, negative = inhibition is -10.3%.
For the molecule `Cc1nc2ccccn2c1P(=S)(N1CCCCC1)N1CCCCC1`, the activity change, negative = inhibition is -26.7%.
Still for that read-out and setting: then `CCOP(=O)(OCC)C(NC(=O)c1ccc(C)cc1)C(Cl)(Cl)Cl` (configuration not stated), with -5.69%; and `CCC(C)C(=O)O[C@@H]1C[C@@]2(C)C(c3ccoc3)OC(=O)CC23OC2(C)O[C@@]14[C@@]1(C)C(CC(=O)OC)C5(C)CC1(O)C(O)(C5OC(=O)C1(C)OC1C)C(OC(C)=O)[C@@]34O2` (some centres not stated), with -23.2%; and `Cc1ccc(N2C(=O)NC(=O)C(CCc3ccncc3)(Cc3cccc(Cl)c3Cl)C2=O)cc1` (configuration not stated), with -5.28%.
Still for that read-out and setting: then `Cc1ccc(-n2c(C)cc(/C=C3\C(=O)NC(=O)N(C)C3=O)c2C)cc1C`, with -10.2%.
As for `CCNC[C@H](O)c1cccc(O)c1`, the activity change, negative = inhibition is -6.69%.
`NCC[Se][Se]CCN`: the Potency was 2.82 µM (active).
For the molecule `CCC(=NCCc1ccccc1)c1c(O)n(C2CCCCC2)c(=O)[nH]c1=O`, the activity change, negative = inhibition is -16.1%.
The same measure, in the same setting: then `Clc1ccc([C@@H]2C[C@H]3CC[C@@H]2N3)cn1`, with 0.221%.
The same measure, in the same setting: then `O=C(c1cc(-c2ccncc2)nc2ccccc12)N1CCC2(CC1)OCCO2`, with -3.06%; and `CCCCC/C=C\C/C=C\C/C=C\C/C=C\CCCCCC(=O)NCCO`, with -7.58% and -6.46%.
Still for that read-out and setting: then `Cc1cccc([C@H](C)c2cnc[nH]2)c1C`, with -10.2%.
In the case of `CCCC[N+]1(C)C2CC(OC(=O)C(CO)c3ccccc3)CC1C1OC12` (configuration not stated), the activity change, negative = inhibition is -2.83%.
For the molecule `CCN1C[C@@]2(COC)CC[C@H](OC)[C@]34[C@@H]1[C@]1(OCO[C@@]15C[C@@H](OC)C1C[C@H]3[C@H]5[C@@H]1OC)[C@H](O)[C@@H]24`, the activity change, negative = inhibition is -0.114%.
Same read-out and setting: the figure for `CCCCCCCCCCCCCC(=O)O[C@@H]1[C@@H](C)[C@@]2(O)[C@@H](C=C(CO)C[C@]3(O)C(=O)C(C)=C[C@@H]23)[C@@H]2C(C)(C)[C@]12OC(C)=O` is -19%.
